Records with an inconclusive call do not appear. Activity calls are given as the source filed them. Calls come from the whole dose curve; as a rule, active = well fitted curve in the direction sought with a large enough effect; inconclusive = small, poorly fitted or top-dose-only effect, or another doubt; inactive = no such curve, though single readings can be large; an effect the other way counts as inactive or inconclusive.
Experiments:
[1] = Confirmation and Secondary Assay for Modulators of Hemoglobin Beta Chain Splicing at IVS2 654 locus (AID 910); conditions: HeLa EGFP-654 splicing reporter, GFP fluorescence, 48 h; series mostly up to 38.3 µM
Procedure, shortened: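 HeLa cells stably carrying EGFP interrupted by mutant beta-globin IVS2-654 intron (CMV-driven) were treated with compound for 2 days at 37C; corrected splicing was scored as total peak GFP intensity per well (488 nm excitation, 500-520 nm emission).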

[2] = Confirmation and Secondary Assay for Modulators of Hemoglobin Beta Chain Splicing at IVS2 705 locus (AID 930); conditions: HeLa EGFP-705 splicing reporter, GFP fluorescence, 48 h; series mostly up to 38.3 µM;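 note: HeLa cells stably expressing the EGFP-705 splicing reporter; GFP fluorescence per well restored by corrected splicing of the IVS2-705 intron in EGFP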
Procedure, shortened: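 Read-out: total peak GFP fluorescence per well (488 nm excitation, 500-520 nm emission) by laser-scanning cytometry. Cells: HeLa EGFP-705 splicing reporter, 2 days compound exposure in Optimem/2% FCS.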

CP194 = assay: qHTS profiling for inhibitors of Plasmodium falciparum proliferation (AID 504749); note: nearly all actives have a fitted effect of over 60% in size; conditions: P. falciparum in erythrocytes, SYBR Green DNA, 72 h; series mostly up to 28.7 µM
Procedure, shortened: (§1)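 P. falciparum-infected erythrocytes (0.3% parasitemia, 2.5% hematocrit final) were exposed to compounds for 72 h at 37 C in 5% CO2, then lysed with SYBR Green buffer overnight at room temperature; parasite DNA fluorescence was normalized to artemisinin and DMSO controls.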

CP215 = assay: as above; conditions: P. falciparum in erythrocytes, SYBR Green DNA, 72 h; series mostly up to 28.7 µM
Procedure, shortened: as §1

[3] = target: Pyruvate kinase PKM (Homo sapiens) (UniProt P14618); assay: qHTS Assay for Inhibitors of Human Muscle Pyruvate Kinase (AID 958); conditions: purified human PKM enzyme activity; series mostly up to 57.5 µM
Pyruvate kinase PKM (Homo sapiens), sequence (P14618 whole entry, looked up): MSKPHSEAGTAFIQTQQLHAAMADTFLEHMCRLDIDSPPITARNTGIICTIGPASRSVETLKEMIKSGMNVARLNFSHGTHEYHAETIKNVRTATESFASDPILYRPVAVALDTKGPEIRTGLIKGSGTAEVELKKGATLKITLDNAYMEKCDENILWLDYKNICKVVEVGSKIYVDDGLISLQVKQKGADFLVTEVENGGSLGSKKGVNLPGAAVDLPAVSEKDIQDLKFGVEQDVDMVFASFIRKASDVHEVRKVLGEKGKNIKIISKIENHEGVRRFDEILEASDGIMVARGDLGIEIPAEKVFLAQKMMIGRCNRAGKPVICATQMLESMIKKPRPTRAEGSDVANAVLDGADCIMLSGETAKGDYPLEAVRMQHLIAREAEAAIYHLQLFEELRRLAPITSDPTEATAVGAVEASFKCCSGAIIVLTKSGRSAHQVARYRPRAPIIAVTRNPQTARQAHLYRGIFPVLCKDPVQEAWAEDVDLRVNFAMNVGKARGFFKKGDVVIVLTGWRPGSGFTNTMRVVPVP
Procedure, shortened: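 Screening used highly purified human pyruvate kinase M2 under submaximal activity, with PEP at its Km and ADP below Km. After an hour at room temperature, ATP was read by luciferase luminescence.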

[4] = target: DNA dC->dU-editing enzyme APOBEC-3G (Homo sapiens) (UniProt Q9HC16); assay: qHTS for inhibitors of Vif-A3G interactions: Validation (AID 588379); conditions: Vif-A3G protein interaction assay; series mostly up to 46.1 µM
DNA dC->dU-editing enzyme APOBEC-3G (Homo sapiens), sequence (Q9HC16 whole entry, looked up): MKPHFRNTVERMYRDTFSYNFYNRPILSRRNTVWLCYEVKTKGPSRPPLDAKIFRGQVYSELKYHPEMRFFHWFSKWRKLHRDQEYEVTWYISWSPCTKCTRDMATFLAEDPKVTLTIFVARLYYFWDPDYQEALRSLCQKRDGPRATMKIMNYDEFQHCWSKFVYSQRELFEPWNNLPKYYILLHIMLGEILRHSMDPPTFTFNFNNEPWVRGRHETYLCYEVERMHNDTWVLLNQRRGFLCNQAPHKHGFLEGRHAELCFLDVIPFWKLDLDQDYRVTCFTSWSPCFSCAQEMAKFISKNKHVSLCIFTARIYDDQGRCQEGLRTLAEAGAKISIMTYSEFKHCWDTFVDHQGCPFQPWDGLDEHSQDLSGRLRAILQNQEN
Procedure, shortened: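 HeLa cells stably expressing Vif and A3G-eYFP, 700 cells/well, incubated overnight at 37 deg C, then exposed to compound overnight at 37 deg C. Inhibition of Vif-mediated degradation read as increased yellow fluorescence (Ex 488/Em 500-530) by laser-scanning cytometry.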

CP268 = assay: qHTS profiling for inhibitors of Plasmodium falciparum proliferation (AID 504749); note: nearly all actives have a fitted effect of over 60% in size; conditions: P. falciparum in erythrocytes, SYBR Green DNA, 72 h; series mostly up to 28.7 µM
Procedure, shortened: as §1

CP269 = assay: as above; conditions: P. falciparum in erythrocytes, SYBR Green DNA, 72 h; series mostly up to 28.7 µM
Procedure, shortened: as §1

CP291 = assay: as above; conditions: P. falciparum in erythrocytes, SYBR Green DNA, 72 h; series mostly up to 28.7 µM
Procedure, shortened: as §1

CP297 = assay: as above; conditions: P. falciparum in erythrocytes, SYBR Green DNA, 72 h; series mostly up to 28.7 µM
Procedure, shortened: as §1

CP305 = assay: as above; conditions: P. falciparum in erythrocytes, SYBR Green DNA, 72 h; series mostly up to 28.7 µM
Procedure, shortened: as §1

ECU = assay: as above; conditions: P. falciparum in erythrocytes, SYBR Green DNA, 72 h; series mostly up to 28.7 µM
Procedure, shortened: as §1

FAB9 = assay: as above; conditions: P. falciparum in erythrocytes, SYBR Green DNA, 72 h; series mostly up to 28.7 µM
Procedure, shortened: as §1

TAB109 = assay: as above; conditions: P. falciparum in erythrocytes, SYBR Green DNA, 72 h; series mostly up to 28.7 µM
Procedure, shortened: as §1

[5] = target: Pyruvate kinase (Leishmania mexicana) (UniProt Q27686); assay: qHTS Validation Assay for Activators of Leishmania Mexicana Pyruvate Kinase (AID 959); conditions: purified L. mexicana pyruvate kinase, enzyme activity; series mostly up to 57.5 µM
Pyruvate kinase (Leishmania mexicana), sequence (Q27686 2-499 E452W): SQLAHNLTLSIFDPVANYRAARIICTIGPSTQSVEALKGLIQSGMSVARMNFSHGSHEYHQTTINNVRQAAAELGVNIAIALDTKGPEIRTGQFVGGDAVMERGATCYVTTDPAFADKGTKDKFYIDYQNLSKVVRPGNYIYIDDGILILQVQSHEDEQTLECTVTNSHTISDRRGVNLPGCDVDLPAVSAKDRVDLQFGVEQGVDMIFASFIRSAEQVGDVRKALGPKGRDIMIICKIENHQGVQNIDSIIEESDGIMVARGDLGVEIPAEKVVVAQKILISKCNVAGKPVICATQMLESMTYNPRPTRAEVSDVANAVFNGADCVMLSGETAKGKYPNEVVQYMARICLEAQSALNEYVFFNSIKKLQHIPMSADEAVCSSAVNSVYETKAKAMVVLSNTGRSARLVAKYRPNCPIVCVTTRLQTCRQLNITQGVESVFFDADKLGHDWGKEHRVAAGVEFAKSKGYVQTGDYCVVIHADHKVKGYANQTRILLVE
Procedure, shortened: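 Luminescent ATP detection (PKLight) after a 1 h room-temperature reaction of 0.2 nM LmPYK E451W mutant with 0.5 mM PEP and 0.1 mM ADP at pH 7.2. Activity is normalized to DMSO-only control wells.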

Measured: Potency

Cc1cccc(CNc2nc(-c3cccnc3)nc3ccccc23)c1
inactive: [1] | [2]

OC[C@H](S)CS
inactive: CP194 | CP215

N=c1ccn2c(n1)O[C@@H]1[C@@H](O)[C@H](CO)O[C@H]12
inactive: [1] | [2]

O=C1O/C(=C\Br)CC[C@@H]1c1cccc2ccccc12
inactive: [3]

Oc1ccc([C@@H]2CNCCc3c2cc(O)c(O)c3Cl)cc1
inactive: [4]

C[N+]1(C)[C@@H]2CC(OC(=O)[C@@H](CO)c3ccccc3)C[C@@H]1[C@H]1O[C@H]12 (stereo partly specified)
inactive: CP268 | CP269 | CP291 | CP297 | CP305 | ECU | FAB9 | TAB109

CC(=O)N1CCN(c2ccc(OC[C@@H]3CO[C@@](Cn4ccnc4)(c4ccc(Cl)cc4Cl)O3)cc2)CC1
inactive: CP269 | CP291 | CP297 | FAB9

N[C@H](COP(=O)(O)O)C(=O)O
inactive: CP194 | CP215 | CP268 | CP269 | CP291 | CP297 | CP305 | ECU | FAB9 | TAB109

N.N.N.N.N.N.N.N.N.N.N.N.N.N.O.O.[Ru].[Ru].[Ru]
inactive: [5]

Reference: PubChem BioAssay (NCATS)
